Our source for the max response values is PubChem BioAssay AID488834 (National Center for Advancing Translational Sciences (NCATS), 2010).

Values without a mark were called inactive. The call rests on the fitted dose curve; in most records, active means well fitted curve in the direction sought with a large enough effect; inactive means no such curve, though single readings can be large or run the other way.

The experiment concerns the target Lysosomal alpha-glucosidase (Homo sapiens) (UniProt P10253). Description: qHTS Assay for Inhibitors and Activators of N370S glucocerebrosidase as a Potential Chaperone Treatment of Gaucher Disease: Alpha-Glucosidase Counterscreen for Probe SAR. As to conditions: purified human alpha-glucosidase, 4-MU fluorogenic substrate. An excerpt: NIH Chemical Genomics Center [NCGC] NIH Molecular Libraries Probe Production Centers Network [MLPCN] MLPCN Grant: MH086442-01 Assay Submitter (PI): Wei Zheng Glucocerebrosidase (GC) catalyzes the hydrolysis of beta-glucocerebroside to glucose and ceramide in lysosomes. Mutations in the glucocerebrosidase gene result in Gaucher disease, an autosomal recessive lysosomal storage disorder. Many of the mutations encountered in patients with Gaucher disease are missense alterations that may cause misfolding, decreased stability and/or mistrafficking of this lysosomal protein. […] These inhibitors include iminosugar analogs and three non-iminosugar inhibitors identified from a previous HTS of 62,000 compounds with the wild type recombinant enzyme. However, the enhancement of enzyme activity by the chaperone action of an enzyme inhibitor must be balanced against the direct inhibition of the enzyme. An enzyme activator could also function as a chaperone by binding to the enzyme and helping to correct its misfolding and mistrafficking. While activators for GC have not yet been identified, they may have better therapeutic potential than inhibitors. Therefore the discovery and development of chemical activators may provide a new strategy for the chaperone therapy. To characterize compound selectivity, selected hits from the primary screen were screened against purified alpha-glucosidase, a related sugar hydrolase. Alpha-glucosidase is responsible for hydrolysis of terminal, non-reducing 1,4-linked alpha-D-glucose residues with release of alpha-D-glucose.
NCGC Assay Protocol Summary: This is a fluorogenic enzyme assay with 4-methylumbelliferyl-alpha-D-[…] as the substrate and human alpha-glucosidase as the enzyme preparation. Upon the hydrolysis of this fluorogenic substrate, the resulting product, 1. 4-methyllumbelliferone, can be excited at 365 nm and emits at 440 nm which can be detected by a standard fluorescence plate reader. Data were normalized to the controls for basal activity (without enzyme) and 100% activity (with enzyme). The AC50 values were determined from concentration-response data modeled with the standard Hill equation. Assay buffer: 50 mM citric acid (titrated with potassium phosphate to pH 5.0), 0.005% Tween-20, pH 5.0. (pH 5.0 is an optimal condition for this enzyme assay) 1536-well assay protocol for the human alpha-glucosidase: (1) Add 2 ul/well of enzyme (4 nM final) (2) Add 23 nL compounds in DMSO solution. The final titration was 0.7 nM to 77 uM. (3) Add 1 ul of substrate (400 uM final) (4) Incubate at room temperature for 20 min. (5) Add 2 ul stop solution (1M NaOH and 1M Glycine mixture, pH 10) (6) Detect the assay plate in a ViewLux plate reader (PerkinElmer) with Ex=365 nm and Em=440nm. Keywords: Alpha-glucosidase, Pompe Disease, pharmacological chaperone, chaperone therapy, high throughput screening, alpha-glucosidase inhibitor, MLSMR, MLSCN, NIH Roadmap, qHTS and NCGC
In general terms: qHTS replaces the single test concentration by a dilution series.
On to `C=C1C=C(C(F)F)n2ncc(C(=O)Nc3ccc(C(C)CC)cc3)c2N1` (stereo unspecified), for which the max response is -2.76%.
The value for `O=C(Nc1ccccc1Sc1ccccc1)c1cnn2c1NC(=C1CC1)C=C2C(F)(F)F` was -11.4%; that for `O=C(Nc1ccc2c(c1)CCC2)c1cnn2c1NC(=C1CC1)C=C2C(F)F` was -4.43%.
With `O=C(Nc1ccccc1Sc1ccccc1)c1cnn2c1NC(=C1CC1)C=C2C(F)F`, the max response was -18.1%.
To `O=C(NC1CCCCC1)c1cnn2c1NC(=C1CC1)C=C2C(F)F` belongs -3.85%; to `C#Cc1ccc(NC(=O)c2cnn3c(C)cc(C)nc23)cc1`, -2.48%.
